Source: PubChem
Most compounds without a hit are left out; they make up all but 2.4% or so of the library.
CHO-K1 Ca antag – M1 antagonist counterscreen hit in parental CHO-K1 cells; AID 602250; inhibition, % at 3 µM; ATP-induced calcium, Fluo-8 fluorescence; 360,000 tested, 0.6% active;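 active = inhibition above a per-plate cutoff, the plate's mean sample inhibition plus 3 SD, cut at about 24% in these data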;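 note: 0% = DMSO plus EC80 ATP and 100% = DMSO alone without ATP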
CHRM1 antagonist – antagonists of human M1 muscarinic receptor; P11229; CHO-K1 hM1, Fluo-8 calcium fluorescence, ACh EC80 antagonist; AID 588852; inhibition, % at 3 µM; 360,000 tested, 1.3% active;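 active = percent inhibition above its own plate's cutoff, namely the mean of that plate's compound wells plus 3 SD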;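 note: peak over basal fluorescence ratio during 140 s after agonist addition; 0% = ACh EC80 plus DMSO and 100% = DMSO alone without agonist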
Target sequence (P11229 whole entry, looked up): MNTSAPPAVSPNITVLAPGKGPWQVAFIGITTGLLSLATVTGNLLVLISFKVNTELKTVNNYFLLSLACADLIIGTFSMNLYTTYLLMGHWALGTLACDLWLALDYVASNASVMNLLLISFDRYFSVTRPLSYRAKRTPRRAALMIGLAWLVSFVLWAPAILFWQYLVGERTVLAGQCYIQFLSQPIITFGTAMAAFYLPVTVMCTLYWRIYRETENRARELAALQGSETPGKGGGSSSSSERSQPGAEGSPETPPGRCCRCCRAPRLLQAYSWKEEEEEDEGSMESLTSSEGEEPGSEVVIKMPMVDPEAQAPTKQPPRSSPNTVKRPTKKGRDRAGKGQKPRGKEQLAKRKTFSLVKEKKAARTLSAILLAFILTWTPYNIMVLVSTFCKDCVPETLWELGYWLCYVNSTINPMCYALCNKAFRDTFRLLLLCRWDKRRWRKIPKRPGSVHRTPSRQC
CHO-K1 Ca ag – counter-screen for M1 agonists: effect in parental CHO-K1 cells; activation, % at 3 µM; AID 602248; Fluo-8 calcium fluorescence; scaled to maximal ATP response, vehicle zero; 360,000 tested, 0.48% active; in the data active = activation above about 15%;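 note: untransfected CHO-K1 host cells lacking M1 receptor as counterscreen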
CHRM1 PAM – human CHRM1 positive allosteric modulation; activation, % at 3 µM; P11229; 360,000 tested, 0.088% active; CHO-K1 hM1, Fluo-8 calcium fluorescence, ACh EC20; 0% = ACh EC20, 100% = maximal ACh; in the data active = activation above about 19%, passing the limit was not always enough
CHRM1 agonist – agonists of human M1 muscarinic receptor; AID 588814; 360,000 tested, 0.33% active; activation, % at 3 µM; P11229; CHO-K1 hM1, Fluo-8 calcium fluorescence, agonist mode; 0% DMSO, 100% acetylcholine EC100;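 active = activation above the run's mean compound activation plus 3 SD, cut at about 16% in these data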;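 note: peak over basal fluorescence ratio within a 140 s kinetic read after compound addition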
CHO-K1 Ca PAM – counter-screen for M1 PAMs: effect in parental CHO-K1 cells; AID 602247; ATP EC20, Fluo-8 calcium fluorescence; 0% at ATP EC20, 100% at ATP max; 360,000 tested, 0.02% active; activation, % at 3 µM;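 active = activation above the run cutoff, the mean activation of all test compounds plus 3 SD, cut at about 40% in these data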;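 note: peak over basal fluorescence ratio in a 140 s read after ATP addition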
Starred values were filed as active, the others as inactive; · = no result given.

SMILES	CHO-K1 Ca antag	CHRM1 antagonist	CHO-K1 Ca ag	CHRM1 PAM	CHRM1 agonist	CHO-K1 Ca PAM
COc1cccc(C(=O)NC2CCCc3c2cnn3-c2ccc(C)c(C)c2)c1OC (stereo not drawn)	38.4*	7.8	8.0	-9.4	-4.9	-12.0
CCC(C)N(CCNC(=O)CC1Oc2ccccc2NC1=O)C1CCCCC1 (stereo not drawn)	-6.5	90.3*	0.0	-33.1	-13.4	13.7
NCC/C=C1/c2ccccc2CSc2ccccc21	-4.0	69.4*	1.3	-21.6	-6.2	3.5
CCOC(=O)c1sc(NC(=O)Nc2ccc(Cl)cc2)cc1C	46.3*	52.0*	12.9	-23.0	7.9	-5.0
O=C(Nc1nnc(SCc2ccccc2F)s1)C1=COCCO1	9.7	7.8	17.3*	-7.5	-3.6	-8.0
Cc1sc2ncnc(NCC(c3ccco3)N3CCCC3)c2c1C (stereo not drawn)	-2.4	90.9*	0.1	-24.5	-6.4	13.1
CC1=C(C)CC(C(=O)NC2CCN(C(C)C)CC2)C(C(=O)O)C1 (stereo not drawn)	18.4	49.7*	0.3	-22.0	-5.9	-28.1
COc1cc2cc(C(=O)NCCc3c[nH]c4ccccc34)c(N)nc2cc1OC	22.0	·	18.9*	·	·	-9.9
CCN(C(=O)c1cccs1)c1nc(-c2ccc(OC)cc2)cs1	-8.5	5.9	1.4	-8.2	-6.7	21.0
Cc1nc(C(F)(F)F)ccc1C(=O)N1CCC1(C)C(=O)NS(=O)(=O)c1ccc(C#N)cc1 (stereo not drawn)	-3.1	-14.3	0.7	6.4	-2.3	12.7
COc1cc(/C=C/C(=O)OCC(=O)Nc2ccc([N+](=O)[O-])cc2)ccc1O	-14.2	5.5	19.2*	-5.8	24.7*	12.4
O=C(NCCc1c[nH]c2ccccc12)C(=O)NCC1OCCN1S(=O)(=O)c1cc(F)ccc1F (stereo not drawn)	-6.3	-10.3	6.9	2.4	-1.1	9.2
Cc1ccc(CNC(=O)C2COc3ccccc3O2)cc1 (stereo not drawn)	-12.2	8.6	0.2	1.4	-2.1	6.6
N#CC1(C(N)=O)OC12CCS(=O)(=O)c1ccccc12 (stereo not drawn)	-11.5	-13.4	-0.1	2.2	-1.5	-4.0
C=CC(=O)Nc1ccc(CN2C(=O)N(c3c(Cl)c(OC)cc(OC)c3Cl)Cc3cnc(NCCCCN(CC)CC)nc32)cc1	-4.4	38.8*	-0.3	-29.5	-11.0	-5.9
CCC(=O)Nc1ccc(C(=O)CSc2nc(N)cc(N)n2)cc1	-5.0	-3.0	0.3	2.7	-3.3	3.8
COc1ccc(NC(=S)N(CCCN2CCCCCC2)Cc2cccs2)cc1	-5.8	-8.6	0.0	6.2	-5.5	-4.3
Cc1cccc(NC(=O)COC(=O)c2ccc(S(=O)(=O)N3CCCCCC3)cc2)c1	-1.4	-11.7	0.2	9.3	-3.2	-21.3
Cc1ccc(CNC(=O)COC(=O)c2ccc(Cl)c(N)c2)cc1	2.4	-3.9	2.0	3.5	-1.2	-7.3
COc1ccc(Nc2nc(N)nc(CSC(=S)N3CCCCC3C)n2)cc1 (stereo not drawn)	6.8	8.3	22.4*	-1.1	1.5	2.8
CCOC(=O)C(C(=O)OCC)c1cc(Br)c2noc3c2c1C(=O)c1ccccc1-3	22.9	35.4*	8.0	2.0	7.7	12.0
Cc1ccc(CC(=O)Nc2cccc([N+](=O)[O-])c2)cc1	-2.6	-5.7	17.8*	7.1	-6.9	15.9
O=C(C[n+]1cc(-c2ccc(Cl)cc2)n2c1CCCCC2)c1ccccc1	-0.1	13.5	0.0	-7.7	-8.3	-14.8
C#CCCCCCCC#CCN(C)C	25.6*	20.7	0.0	-17.0	41.1*	-14.2
CCC(C)N(CCNC(=O)c1ccc2c(c1)NC(=O)c1ccccc1S2)C1CCCCC1 (stereo not drawn)	-9.1	55.7*	6.6	-22.9	-2.9	9.0
OC(c1ccccn1)C1CCN(Cc2nc(C(c3ccccc3)c3ccccc3)no2)CC1 (stereo not drawn)	-5.4	-8.1	1.1	4.3	-11.8	13.2
C/C=C(\C)C(=O)NCCN1C2=NC[C@H](C)N2C[C@@H]1Cc1ccc(OC)cc1	-6.1	5.0	0.0	-9.0	-13.6	0.9
COc1ccccc1C(=O)NC(=O)CSc1nnc(C)s1	54.7*	-9.6	0.4	9.0	-2.1	-3.9
